Assay outcomes (PubChem)
Myeloid diff 2: induction of myeloid progenitor differentiation, primary screen, cell-based, flow cytometry, MLPCN library. ER-HoxA9 myeloid progenitors, lysozyme-GFP differentiation. 1% of 360,000 active. calls only at 10 µM;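 active = normalized GFP-positive differentiation at or above the plate's own cutoff, the solvent-only control mean plus 3 SD; inconclusive = no clear call, values can overlap the other calls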;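 also: cells exposed to compound for four days before flow analysis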
NOD2-RIPK2 inh: NOD2-RIPK2 binding disruptors in cells, primary screen, fluorescence, CHO cells, BLA complementation. Receptor-interacting serine/threonine-protein kinase 2 (Homo sapiens), O43353. CCF4 ratio. inhibition, % at 4.98 µM. 0.38% of 360,000 active. AID 624267, 2012; in the data active = inhibition above about 21%;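 also: 0% = vehicle only and 100% = reference blocker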
TLR9-MyD88 inh: inhibitors of TLR9-MyD88 association in cells, primary screen, cell-based, CHO, BLA complementation, fluorescence | Toll-like receptor 9 (Homo sapiens) + Myeloid differentiation primary response protein … | 0.21% of 340,000 active | inhibition, % at 4.98 µM | CCF4 FRET ratio;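 active = inhibition above the mean over all tested compounds plus 3 SD, cut at about 21% in these data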;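 also: 0% = DMSO only wells and 100% = clavulanate BLA inhibitor control wells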
TLR4 MyD88 comp: inhibitors of TLR4-MyD88 association in cells, primary screen, cell-based, HeLa CL3-4, BLA complementation, FRET ratio; Toll-like receptor 4 (Homo sapiens) + Myeloid differentiation primary response protein …; HeLa CL3-4 TLR4/MyD88 BLA complementation; inhibition, % at 8.4 µM; 0.18% of 200,000 active; AID 861, 2007; in the data active = inhibition above about 25%;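 also: 0% = vehicle and 100% = reference inhibitor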
Target sequence (O00206 whole entry, looked up): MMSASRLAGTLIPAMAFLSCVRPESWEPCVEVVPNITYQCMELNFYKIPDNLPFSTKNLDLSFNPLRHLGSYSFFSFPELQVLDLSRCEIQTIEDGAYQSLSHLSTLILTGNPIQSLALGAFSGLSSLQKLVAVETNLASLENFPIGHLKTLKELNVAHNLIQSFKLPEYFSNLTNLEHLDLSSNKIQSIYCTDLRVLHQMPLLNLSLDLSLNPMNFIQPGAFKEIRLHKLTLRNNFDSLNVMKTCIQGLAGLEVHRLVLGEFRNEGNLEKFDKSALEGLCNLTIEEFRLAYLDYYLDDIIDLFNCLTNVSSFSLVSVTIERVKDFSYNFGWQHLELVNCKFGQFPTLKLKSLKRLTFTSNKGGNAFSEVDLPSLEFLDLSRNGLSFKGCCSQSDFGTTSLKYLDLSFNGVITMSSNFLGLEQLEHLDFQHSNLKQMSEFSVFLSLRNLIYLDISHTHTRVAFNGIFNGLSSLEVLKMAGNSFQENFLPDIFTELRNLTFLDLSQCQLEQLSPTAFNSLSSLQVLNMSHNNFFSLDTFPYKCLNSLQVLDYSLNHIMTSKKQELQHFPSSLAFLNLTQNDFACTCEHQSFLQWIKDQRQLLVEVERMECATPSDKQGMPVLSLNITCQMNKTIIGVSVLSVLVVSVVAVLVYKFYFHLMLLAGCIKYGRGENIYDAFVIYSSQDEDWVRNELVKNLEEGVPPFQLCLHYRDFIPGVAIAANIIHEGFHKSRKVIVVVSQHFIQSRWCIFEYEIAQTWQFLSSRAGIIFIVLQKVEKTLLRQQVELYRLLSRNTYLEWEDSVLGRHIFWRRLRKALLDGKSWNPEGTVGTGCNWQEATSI
Target sequence (Q99836 whole entry, looked up): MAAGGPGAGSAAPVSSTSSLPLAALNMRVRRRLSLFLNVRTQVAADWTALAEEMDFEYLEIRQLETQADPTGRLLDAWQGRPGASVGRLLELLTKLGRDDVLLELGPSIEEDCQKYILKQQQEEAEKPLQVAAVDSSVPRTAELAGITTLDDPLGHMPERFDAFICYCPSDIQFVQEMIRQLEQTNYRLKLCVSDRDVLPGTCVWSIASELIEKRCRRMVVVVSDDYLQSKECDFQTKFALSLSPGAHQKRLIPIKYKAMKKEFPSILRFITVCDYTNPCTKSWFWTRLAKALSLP
NOD2-RIPK2 conf: NOD2-RIPK2 binding disruptors, retest, confirmation, fluorescence, CHO cells, BLA complementation, triplicate; shares compounds with NOD2-RIPK2 inh; CCF4 FRET; inhibition, % at 4.98 µM; 70% of 1,200 active; AID 624370, 2012;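 active = mean inhibition across replicates above a set limit taken from the earlier primary screen, cut at about 21% in these data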;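 also: 0% = DMSO-only wells and the high end = clavulanate BLA-blocked wells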
NOD2 BLA counter: hits BLA reporter in NOD2-RIPK2 inhibitor counterscreen | shares compounds with NOD2-RIPK2 inh | CHO BLA reporter, CCF4 FRET ratio | inhibition, % at 4.98 µM | 57% of 1,200 active | AID 624371;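 active = mean inhibition above the low-control mean inhibition plus three low-control SD, cut at about 11% in these data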;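 also: 0% = DMSO only wells and 100% = clavulanate high control wells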
Active calls of the source: *; i = inactive; ? = inconclusive; . = no result shown; + = active, no number. Compounds with a hit are over-represented: about 1.5% of the library has one in this group of screens.

SMILES | Myeloid diff 2 | NOD2-RIPK2 inh | TLR9-MyD88 inh | TLR4 MyD88 comp | NOD2-RIPK2 conf | NOD2 BLA counter
Cc1cc(C)n2nc(C)c(Br)c2n1 | i | -3.9 | 0.2 | 6.4 | . | .
Cc1cccc(C)c1NC(=O)C1(C)CN(S(C)(=O)=O)CC(=O)N1Cc1ccc2c(c1)OCO2 (stereo not given) | i | -9.2 | . | . | . | .
O=C1C=CC2C3C(=O)N(c4ccccc4)C(=O)C3C1N2Cc1ccccc1 (stereo not given) | . | 67.6* | 7.8 | . | 75.3* | -1.1
O=[N+]([O-])c1c(NCCCO)cc(Sc2nc3ccccc3s2)c2nonc12 | ? | 91.9* | 40.0* | 12.3 | 81.8* | 29.3*
NC(=O)CC(NC(=O)c1ccccc1)c1ccc(NCc2ccccc2)c([N+](=O)[O-])c1 (stereo not given) | i | -11.0 | -9.4 | . | . | .
O=C1Nc2cc(C(=O)NCCCN3CCCC3)ccc2S/C1=C/c1ccccc1F | i | -16.8 | -2.9 | . | . | .
O=C(Cn1ncc(Cl)c(Cl)c1=O)NC(=O)NC1CCCCC1 | . | 28.1* | 5.5 | . | 46.7* | 8.4
O=C(Nc1ccccc1)C1=C[C@@H](c2ccc(C(F)(F)F)cc2)C[C@@H](OCc2ccc(CO)cc2)O1 | i | 21.7* | -3.6 | -0.8 | 0.4 | 3.5
Cc1c(N=C/C=C2\N(C)c3ccccc3C2(C)C)c(=O)n(-c2ccccc2)n1C | i | -2.2 | 2.6 | 4.7 | . | .
Cc1ccc(NC2c3ccccc3C(=O)N2CCN2CCOCC2)cc1 (stereo not given) | i | 5.6 | 2.7 | 2.7 | . | .
COc1ccc(C(C(=O)Nc2ccc(F)cc2)N2CCN(C(=O)c3ccco3)CC2)cc1 (stereo not given) | i | 2.4 | . | . | . | .
COCc1cc(C)c2c(N)c(C#N)sc2n1 | i | -7.1 | 1.3 | -3.4 | . | .
CCCCCCCCCc1nc2sc3c(c2c(=O)n1NC(=O)c1ccc([N+](=O)[O-])cc1)CC(C)(C)OC3 | i | 32.2* | -4.2 | -18.7 | -1.1 | 0.8
CC(C)(C)c1ccc(O)c(N=Cc2cc(Br)ccc2O)c1 | i | -3.4 | -6.8 | -3.6 | . | .
O=C(Nc1ccc(F)cc1)c1nn(-c2ccccc2)c(=O)cc1Cl | ? | 36.3* | 6.8 | 5.9 | 39.8* | 5.3
CCCNC(=O)C1(C)CCCN(C(=O)c2cccc(C(F)(F)F)c2)C1 (stereo not given) | i | -5.3 | . | . | . | .
CC1(C(=O)NS(=O)(=O)c2cccc(Cl)c2)CCN1C(=O)c1ccccc1CCc1ccccc1 (stereo not given) | i | -5.6 | . | . | . | .
COC(=O)[C@@]12C[C@@H](CC(=O)N3CCCCC3)C(=O)N(Cc3ccccc3)C1=CCC(C)(C)C2 | i | -4.5 | . | . | . | .
O=C1C=CC(=O)N1c1ccc2c(c1)Cc1cc(F)ccc1-2 | i | 22.7* | 4.3 | . | 64.2* | 15.6*
CC1=CC(=O)C=C(C)C1=NOS(=O)(=O)c1ccccc1 | ? | 26.5* | -0.6 | 2.2 | 31.0* | -4.1
COc1ccc(/C=C2\CN(Cc3ccccc3)C/C(=C\c3ccc(OC)c(O)c3)C2=O)cc1O | ? | 25.6* | 10.1 | . | 26.7* | 5.0
Cc1cccc(CS(=O)(=O)c2ncc(Cl)c(C(=O)NCc3ccccc3)n2)c1 | i | 56.9* | 2.0 | . | 69.0* | 14.9*
N#Cc1c2ccc(O)cc2n2ccccc12 | i | 22.4* | 13.4 | 3.9 | 21.0* | 26.0*
CC(=O)Nc1sc2c(c1C(c1ccccn1)N1CCCC1)CCCC2 (stereo not given) | i | -1.6 | 1.2 | -9.8 | . | .
O=C(CC[C@H]1O[C@@H](n2cnc3c(NC(=O)c4ccccc4)ncnc32)[C@H](O)[C@@H]1O)NCCc1cc2ccccc2[nH]1 | i | 8.1 | . | . | . | .
SMILES | Myeloid diff 2 | NOD2-RIPK2 inh | TLR9-MyD88 inh | TLR4 MyD88 comp | NOD2-RIPK2 conf | NOD2 BLA counter
CC(C)(C)NC(=O)C(c1ccc(C(F)(F)F)cc1)n1c(=O)c(-c2ccccc2)nc2ccccc21 (stereo not given) | i | -1.2 | . | . | . | .
CCOC(=O)CCSc1nc(C(C)(C)C)cc(C(F)(F)F)c1C#N | i | -5.7 | -3.3 | -1.3 | . | .
CC1(c2ccc3ccccc3c2)NC(=O)N(CC(=O)N2CCCC(C(F)(F)F)C2)C1=O (stereo not given) | i | 27.6* | 7.6 | . | 0.0 | -1.5
CCOC(=O)C1(C)CCN1C(=O)/C=C/c1ccccc1 (stereo not given) | i | 20.9* | . | . | 1.6 | -1.5
Cc1ccc(CN2C(=O)C(C)Sc3ccc(C#N)cc32)cc1 (stereo not given) | i | 11.3 | . | . | . | .
CCOC(=O)CC(S(=O)(=O)c1ccccc1)S(=O)(=O)c1ccccc1 | . | 52.3* | 2.1 | . | 14.3 | 9.8
O=C1CCN(S(=O)(=O)c2ccccc2)CCN1CCOCc1ccccc1 | i | 0.4 | -6.0 | . | . | .
CCc1ccc(Nc2n[n+](-c3ccccc3)c(-c3ccc(N(CC)CC)cc3)s2)cc1 | . | 28.7* | 11.2 | . | 69.0* | 75.6*
CC(C)[C@@H]1Cc2[nH]c(=O)[nH]c(=O)c2[C@H](C)O1 | i | -9.0 | . | . | . | .
Cc1ccc(-c2csc3nnc(SCC(=O)NCc4ccc5c(c4)OCO5)n23)cc1 | i | -9.3 | 3.4 | 5.1 | . | .
COc1ccc(O)c(/C=N/NC(=S)NCCc2ccccc2)c1 | . | 25.9* | 15.6 | . | 28.6* | 23.4*
O=C(Nc1ccc(Cl)c(Cl)c1)c1ccc(Cl)c(Cl)c1 | i | -5.9 | 4.9 | . | . | .
C[C@H](NC(=O)N1CCn2c1nc1ccccc12)C(=O)N1CCCCC1 | i | 21.1* | 0.9 | . | -8.4 | -1.1
Cc1cn([C@H]2C[C@H](O)[C@@H](/C=C/C(=O)NCCN3CCCCC3)O2)c(=O)[nH]c1=O | i | 61.4* | . | . | -1.9 | -7.1
CC(=O)Oc1ccc2cc(-c3cccnc3)c(=O)oc2c1 | i | 30.5* | 8.6 | . | 29.6* | 44.6*
COc1cccc(-c2cnc3c(NC(C)=O)cc(-c4ccsc4)cn23)c1 | i | 4.9 | . | . | . | .
C[C@@H]1CN([C@@H](C)CO)C(=O)CCCn2nncc2CO[C@H]1CN(C)Cc1ccc(Cl)c(Cl)c1 | i | -5.9 | -4.0 | . | . | .
